Screens deposited in PubChem by several laboratories.
Avidin fluor = compound fluoresces at 488/530 nm on avidin beads | compound fluorescence 488/530 nm, flow cytometry; stronger effect = higher value | fluorescence (KMESF) at 10 µM | 220,000 tested, 0.38% active | AID 1775; in the data active = fluorescence above about 47
EP2 antag = inhibitors of human EP2 prostaglandin E2 receptor | C6 glioma cells expressing human EP2, cAMP TR-FRET; cells stimulated with saturating PGE2 | inhibition, % at 25 µM | 260,000 tested, 0.52% active;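 active = percent inhibition above 40 after rounding to a whole number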;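 note: rat C6 glioma host cells with rolipram phosphodiesterase inhibitor present; the protocol text gives 20 µM as final concentration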
Target sequence (P43116 whole entry, looked up): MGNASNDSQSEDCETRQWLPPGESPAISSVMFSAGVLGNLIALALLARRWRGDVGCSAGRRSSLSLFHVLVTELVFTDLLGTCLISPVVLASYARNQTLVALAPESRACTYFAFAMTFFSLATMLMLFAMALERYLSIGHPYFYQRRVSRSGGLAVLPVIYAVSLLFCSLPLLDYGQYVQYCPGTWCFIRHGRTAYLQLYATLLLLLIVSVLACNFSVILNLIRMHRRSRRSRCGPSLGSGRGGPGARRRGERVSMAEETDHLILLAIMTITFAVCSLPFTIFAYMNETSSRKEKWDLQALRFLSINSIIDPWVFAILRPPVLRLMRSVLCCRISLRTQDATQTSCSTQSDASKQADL
HMGR II inh = blocks class II HMG-CoA reductase of Enterococcus faecalis | purified E. faecalis HMGR, NADPH absorbance 340 nm kinetic | inhibition, % at 10 µM | 190,000 tested, 0.41% active | AID 1066;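 active = inhibition above a set limit, the median over all tested compounds plus 3 SD, cut at about 9.5% in these data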;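 note: enzyme runs in reverse so mevalonate oxidation gives rising NADPH absorbance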
GSH fluor = compound fluoresces at 488/530 nm on GSH beads; GSH beads flow cytometry, compound fluorescence 488/530 nm; stronger effect = higher value; fluorescence (KMESF) at 10 µM; 190,000 tested, 0.25% active; AID 1776; in the data active = fluorescence above about 89;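 note: glutathione beads carrying GST-tagged Bcl family fusion proteins plus one bare bead set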
EP2 modulator = modulators of human EP2 prostaglandin E2 receptor | induction, % at 25 µM | 260,000 tested, 0.83% active | EP2-expressing cells, cAMP HTRF FRET, PGE2 co-stimulation | AID 940;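 active = compounds whose cAMP rise, as percent of the full-agonist control response, exceeds 60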;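 note: rat C6 glioma line stably carrying human EP2 under a CMV promoter; the protocol text gives 20 µM as final concentration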
A number is an active result; 0 = inactive; - = no result given; ! = repeats disagree. Only some compounds are listed: those with a hit (about 2.1% of all), similar ones and a draw of the others.

SMILES	Avidin fluor	EP2 antag	HMGR II inh	GSH fluor	EP2 modulator
O=C(Nc1nnc(-c2cccs2)s1)c1ccco1	-	44.3	-	-	0
CC(C)CO/C(=N/S(=O)(=O)c1ccccc1)c1ccccc1	0	0	0	0	64.7
O=C(CN1CCN(c2ccccn2)CC1)Nc1ccc(OCc2ccccc2)cc1	63	-	0	0	0
COc1ccc(C(CC(=O)O)NC(C)=O)cc1OC (stereo unspecified)	0	0	0	0	0
O=C(Nc1nc2c(s1)CCCC2=O)c1cnccn1	0	0	0	269	0
COc1ccc2nc3c(cc2c1)CN(CC1CCCO1)C(=O)C(C)O3 (stereo unspecified)	-	0	-	-	0
COc1cc2c(cc1OC)C(c1ccccc1)N(Cc1ccc(OCCO)cc1)CC2 (stereo unspecified)	-	0	-	-	0
COCCn1c(SCCOc2ccccc2)nc2ccccc2c1=O	0	0	0	0	64
CCCCn1c(SCC(=O)c2cc(OC)ccc2OC)nc2cc(S(N)(=O)=O)ccc21	0	0	0	260	0
CCCSc1nc2c(c(=O)[nH]c(=O)n2C)n1Cc1cccc(C)c1	-	0	-	-	70
Cc1ccc(-n2c(SCC(=O)N3CCCC(C)C3)nnc2-c2ccco2)cc1 (stereo unspecified)	-	93.2	-	-	0
COc1cccc(CC(=O)N2CCC(Cn3nc(-c4cccs4)ccc3=O)CC2)c1	-	0	-	-	0
COc1ccccc1OCCn1c(=O)sc2ccccc21	0	0	0	0	0
O=C(NCc1ccc2c(c1)OCO2)[C@H]1C=CCN1C(=O)c1cccs1	-	0	-	-	0
CCOC(=O)c1sc(N2C(=O)C(=O)/C(=C(\O)c3ccc(OC)cc3C)C2c2cccnc2)nc1C (stereo unspecified)	-	54.5	-	-	0
Cc1cc2cc(C)c(SCC(=O)NCc3ccc4c(c3)OCO4)nc2cc1C	-	0	-	-	85
C[C@H](NC(=O)c1nc[nH]c1C(=O)N[C@@H](Cc1ccccc1)C(=O)OC(C)(C)C)c1ccccc1	0	0	0	0	64
CCC(NC(C)C)C(O)c1ccc(O)c2[nH]c(=O)ccc12 (stereo unspecified)	0	0	0	0	78.2
CCN(C(=O)CN1CCN(c2ccccc2)CC1)c1c(N)n(Cc2ccccc2)c(=O)[nH]c1=O	0	0	0	0	0
CCOc1ccc(-c2cc(-c3ccc(OC)c(OC)c3)c(C#N)c(N)n2)cc1	-	0	-	-	79.6
CC(=O)N1CCN(c2ccc(NC(=O)COc3cccc(C)c3C)cc2)CC1	-	0	-	-	0
O=S(=O)(Nc1ccc(Cl)cc1)c1ccc2c(c1)CCO2	62	0	-	-	0
COc1ccc2cc(C(=O)NCc3ccco3)c(=Nc3ccc(C(=O)O)cc3)oc2c1	0	0	0	0	0
O=C1C2CCCN2C(c2ccc(Br)cc2)N1c1ccc(F)cc1 (stereo unspecified)	0	0	0	0	0
CCOC(=O)c1c2c(n3ccccc13)C(=O)c1ccccc1C2=O	-	46.4	-	-	0
SMILES	Avidin fluor	EP2 antag	HMGR II inh	GSH fluor	EP2 modulator
CCn1cc(C(=O)O)c(=O)c2cc(F)c(N3CCN(S(=O)(=O)c4ccc(Br)cc4)CC3)cc21	0	0	10.3	0	0
CCSc1nc2ccccc2c(=O)n1C1CCOC(C)(C)C1 (stereo unspecified)	0	0	0	0	61
CC(=O)N1CCC2(CC1)C(C#N)=C(N)OC1=C2C(=O)CC(C)(C)C1	51	0	0	0	0
COc1ccc(C(=O)Nc2ccc(C(F)(F)F)n(C)c2=O)cc1	0	0	11	0	0
Cc1cc2c(o1)c1cnn(CC(=O)N(C)C)c(=O)c1n2C(C)C	-	-	-	-	0
COc1ccc(C2C3=C(CCCC3=O)N(C)C3=C2C(=O)CCC3)cc1C(=O)O	-	0	-	-	0
CCc1nc(N2CCCC(C)C2)c2oc3ccccc3c2n1 (stereo unspecified)	0	0	0	0	61
COc1ccccc1N1CCN(C(c2cc3cccc(C)c3[nH]c2=O)c2nnnn2C(C)(C)C)CC1 (stereo unspecified)	-	0	-	-	0
Nc1c(C(=O)NCc2cccs2)nnn1CC(=O)Nc1cccc(Cl)c1	0	0	0	0	0
c1ccc2c(c1)CCCC2NC1=NCCC1 (stereo unspecified)	0	0	0	256	0
C=CCNC(=O)Nc1c[nH]c2ccc(OCC)nc2c1=O	-	-	-	-	0
COC(=O)c1cccc(S(=O)(=O)N(Cc2cccs2)Cc2cc3cc(OC)ccc3[nH]c2=O)c1	-	46	-	-	0
CC(CCc1ccccc1)NCCNC(=O)c1cccs1 (stereo unspecified)	-	0	-	-	0
COc1ccc(OC)c(N(CC(=O)NCc2ccc3c(c2)OCO3)S(C)(=O)=O)c1	-	0	-	-	0
CCOc1ccc(OCC)c(NC(=O)C2CCCN(c3ncccn3)C2)c1 (stereo unspecified)	0	0	0	264	0
CCS(=O)(=O)N1CCN(S(=O)(=O)c2ccc(S(=O)(=O)N3CCCCCC3)cc2)CC1	-	0	-	-	0
c1ccc(CNc2nc(-c3cccs3)nc3ccccc23)cc1	0	0	0	0	0
Cc1noc(C)c1COC(=O)COc1cccc2c1OC(C)(C)C2	0	0	0	0	64.8
O=C(c1cccc2cccnc12)N1C2CCC1CC(c1ccc(F)cc1)C2 (stereo unspecified)	-	0	-	-	0
COc1ccccc1NC(=O)CSc1nnc(-c2ccncc2)n1C	-	0	-	-	0
CC(SCCc1ccccn1)C(=O)O (stereo unspecified)	0	0	0	0	0
O=C1CC(C(=O)Nc2cccc(Cl)c2)n2ncnc2N1 (stereo unspecified)	0	0	12	0	0
CCCC(c1nnnn1C1CCCCC1)N(Cc1ccco1)Cc1cc2c(C)cc(C)cc2[nH]c1=O (stereo unspecified)	-	0	-	-	69.0
COc1ccc(/C=N/NC(=O)C(C)Sc2ccccn2)cc1[N+](=O)[O-] (stereo unspecified)	0	0	14.5	0	0
O=C(Nc1cccc(-c2nc3ccccc3o2)c1)c1cccnc1	0	0	0	0	0
SMILES	Avidin fluor	EP2 antag	HMGR II inh	GSH fluor	EP2 modulator
Cc1ccc(S(=O)(=O)O[C@H]2C[C@@H](C(C)(C)C)CC[C@@H]2c2ccccc2)cc1	-	43.4	-	-	0
c1cc2c(cnc3cscc32)s1	0	42.2	0	0	0
COC(=O)/C(=C\c1ccc(-c2cc(Cl)ccc2Cl)o1)C(C)=O	-	50	-	-	0
C/C=C/CSc1nc2c(c(=O)[nH]c(=O)n2C)n1Cc1cccc(C)c1	-	0	-	-	0
CCc1nn(CCC(N)=O)c(=O)c2cc3oc(C)cc3n12	-	0	-	-	0
O=C(Nc1nc2c(Br)cc(Br)cc2c(=O)s1)c1ccco1	0	0	-	-	65.2
O=C1CCc2cc(S(=O)(=O)NC3(CN4CCOCC4)CCCCC3)ccc2N1	-	0	-	-	0
Cc1cc(C)c2cc(CN(CCCO)C(=S)Nc3ccccc3)c(=O)[nH]c2c1	-	0	-	-	0
Cc1ccc(C)c2[nH]c(=O)c(CN(Cc3nnnn3CCc3ccccc3)C3CCCCC3)cc12	-	0	-	-	0
Cc1ccc(C(=O)CSc2nnc(-c3ccncc3)n2C2CCCCC2)cc1	-	0	-	-	0
